In PubChem BioAssay:
Values without a mark were called inactive. Activity calls are given as the source filed them.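 The calls were made as follows: active = viability at or under a set limit in both replicates, limit being median viability minus 3 SD (cut at about 48% in these data, passing the limit was not always enough); inconclusive = at or under the limit in just one replicate; inactive = at or above the limit in both replicates.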

experiment: H69AR cell proliferation blockers – human, duplicate replicates, primary screen (AID 580); conditions: H69AR lung tumor cells viability, ATP luminescence, 72 h; at 10 µM; stronger effect = lower value;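 also: 100% = mean luminescence of untreated wells and 0% = no signal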

Row | SMILES | viability
1 | COC(=O)c1ccccc1NC(=O)CSc1nc2c(c(=O)n(C)c(=O)n2C)n1C | 97%
2 | O=c1oc2ccccc2c2c1ncn2-c1ccccc1 | 89.1%
3 | COc1ccc(C2CC(c3ccccc3)Nc3nc(NC(=O)c4cccs4)nn32)cc1 (centres undefined) | 88.3%
4 | COC(=O)c1cccc(S(=O)(=O)N2CCN(c3nc4ccccc4s3)CC2)c1 | 81%
5 | COC(=O)CCSCc1cn2cc(Cl)ccc2n1 | 99.5%
6 | O=C(c1ccco1)N1CCN(S(=O)(=O)c2ccc(C3CCCCC3)cc2)CC1 | 85.6%
7 | COc1cccc(C(=O)CN2CCC(NC(=O)NC3CCCCC3)CC2)c1 | 98.1%
8 | CSCCC(NC(=O)c1occc1C)C(=O)O (centres undefined) | 103%
9 | Cc1cccc(N2CCN(Cc3c(C)n(C)n(-c4ccccc4)c3=O)CC2)c1C | 83.9%
10 | CCOc1cc(C2C(C(=O)OC(C)C)=C(C)N=C3SCCC(=O)N32)ccc1OC(C)=O (centres undefined) | 93.3%
11 | O=C(Cc1cccs1)Nc1ccccc1C(=O)O | 103%
12 | O=C(NCCN1CCOCC1)c1csc2c1CCCC2 | 102%
13 | O=C(CSc1nc2ccccc2s1)N1CCOCC1 | 90.4%
14 | CC1C(O)=C(c2nc3ccccc3[nH]2)C(=N)N1c1ccccc1 (centres undefined) | 16% (active)
15 | Cc1oc(-c2ccccc2F)nc1CS(=O)(=O)CC(=O)N1CCN(Cc2ccccc2)CC1 | 90.2%
16 | CSCSC1=C(C#N)C(c2ccc(Cl)cc2)C(C(C)=O)=C(C)N1 (centres undefined) | 75.2%
17 | Cc1ccc2c(c1)CCCN2C(=O)Nc1ccc2c(c1)OCO2 | 89.5%
18 | COc1cccc(N2CCN(CC(=O)Nc3nnc(-c4ccccc4)s3)CC2)c1 | 83.5%
19 | CCOC(=O)C1=C(C)NC(SC(C)=O)=NC1c1ccc(OC(C)=O)c(OC)c1 (centres undefined) | 85.3%
20 | C/C=C(\C)c1nnc(NC(=O)C(C)C)s1 | 98.7%
21 | Cc1cc(C(=O)CSCc2nnc3n(CCC(C)C)c(=O)c4ccccc4n23)c(C)n1C | 67.3%
22 | COc1cccc(C(=O)NCc2nnc(SCC(=O)Nc3nccs3)n2-c2ccccc2)c1 | 97.9%
23 | O=C(OCC(=O)N1CCc2ccccc21)C1=COCCO1 | 86.1%
24 | COc1cccc(Nc2cc(C)nc3ccccc23)c1 | 74.4%
